{"source": "PubChem BioAssay (Tox21)", "key": {"[1]": {"assay": "cAMP Responsive Elements (CRE) small molecule antagonists, cell-based qHTS assay: qHTS cell viability counter screen (AID 2060913); also: nearly all actives have a fitted effect of over 40% in size", "details": "CRE-bla HEK293T viability, CellTiter-Glo luminescence, 5 h; series mostly up to 92.4 µM", "summary_of_the_method": "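CRE-bla HEK293T cells were seeded in assay medium with 10% dialyzed FBS, incubated 18 hrs at 37 C, then exposed to compounds plus 0.25 uM final NKH477 for 3 hrs. Viability was read by CellTiter-Glo luminescence after 30 min, in the same wells.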"}, "[2]": {"assay": "cAMP Responsive Elements (CRE) small molecule agonists, cell-based qHTS assay: qHTS cell viability counter screen (AID 2060914); also: nearly all actives have a fitted effect of over 50% in size", "details": "CRE-bla HEK293T viability, CellTiter-Glo luminescence, 5 h; series mostly up to 92.4 µM", "summary_of_the_method": "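CRE-bla HEK293T cells in 10% dialyzed FBS medium were exposed to compounds for 3 h at 37C after 18 h plating. CellTiter-Glo was then added in the same wells, and luminescence was read after 30 min at room temperature.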"}}, "note": "Results filed as inconclusive are left out. Where a call stands in place of a potency, no number is given. The source made the active and inactive calls. Calls follow the shape of the dose curve; as a rule, active = well fitted cell-killing curve with a large enough effect in the repeat runs; inconclusive = weak or mixed curves, or effect the other way; inactive = flat fitted curve, though single readings scatter. Potency is read from the fitted curve at half-maximal effect."}
{"smiles": "CC(C)OC(=O)c1cc2c(OCC(O)CNC(C)(C)C)cccc2[nH]1", "note": "(configuration not stated)", "values": [{"measurement": "Potency", "setting": "[1]", "result": "inactive"}, {"measurement": "Potency", "setting": "[2]", "result": "inactive"}]}
{"smiles": "O=C(CN1CCNCC1)NC1CCCCC1", "values": [{"measurement": "Potency", "setting": "[1]", "result": "inactive"}, {"measurement": "Potency", "setting": "[2]", "result": "inactive"}]}
{"smiles": "O=[N+]([O-])c1ccc(F)c(Cl)c1", "values": [{"measurement": "Potency", "setting": "[1]", "result": "inactive"}, {"measurement": "Potency", "setting": "[2]", "result": "inactive"}]}
{"smiles": "CC(=O)Nc1cccc(C)c1", "values": [{"measurement": "Potency", "setting": "[1]", "result": "inactive"}, {"measurement": "Potency", "setting": "[2]", "result": "inactive"}]}
{"smiles": "C=C(C)C(=O)O", "values": [{"measurement": "Potency", "setting": "[1]", "result": "inactive"}, {"measurement": "Potency", "setting": "[2]", "result": "inactive"}]}
{"smiles": "C[Si](C)(CCCN)O[Si](C)(C)CCCN", "values": [{"measurement": "Potency", "setting": "[1]", "result": "inactive"}, {"measurement": "Potency", "setting": "[2]", "result": "inactive"}]}
{"smiles": "CCc1cccc(O)c1", "values": [{"measurement": "Potency", "setting": "[1]", "result": "inactive"}, {"measurement": "Potency", "setting": "[2]", "result": "inactive"}]}
{"smiles": "COc1cc2nc(N(C)CCCNC(=O)C3CCCO3)nc(N)c2cc1OC", "note": "(configuration not stated)", "values": [{"measurement": "Potency", "setting": "[1]", "result": "inactive"}, {"measurement": "Potency", "setting": "[2]", "result": "inactive"}]}
{"smiles": "Cc1ncc([C@@H](CCCCCCc2ccc3c(n2)NCCC3)CC(=O)O)cn1", "values": [{"measurement": "Potency", "setting": "[1]", "result": "inactive"}, {"measurement": "Potency", "setting": "[2]", "result": "inactive"}]}
{"smiles": "NNc1ccc(C(=O)O)cc1", "values": [{"measurement": "Potency", "setting": "[1]", "result": "inactive"}, {"measurement": "Potency", "setting": "[2]", "result": "inactive"}]}
{"smiles": "CO[C@@]1(NC(=O)CSC[C@@H](N)C(=O)O)C(=O)N2C(C(=O)O)=C(CSc3nnnn3C)CS[C@@H]21", "values": [{"measurement": "Potency", "setting": "[1]", "result": "inactive"}, {"measurement": "Potency", "setting": "[2]", "result": "inactive"}]}
{"smiles": "CN1CCN(CCCN2c3ccccc3Sc3ccc(S(=O)(=O)N(C)C)cc32)CC1", "values": [{"measurement": "Potency", "setting": "[1]", "result": "inactive"}, {"measurement": "Potency", "setting": "[2]", "result": "inactive"}]}
{"smiles": "C=CC(C)(O)CC/C=C(/C)CCC=C(C)C", "note": "(configuration not stated)", "values": [{"measurement": "Potency", "setting": "[1]", "result": "inactive"}, {"measurement": "Potency", "setting": "[2]", "result": "inactive"}]}
{"smiles": "Nc1ccc(NC(=O)c2ccc(N)cc2)cc1", "values": [{"measurement": "Potency", "setting": "[1]", "result": "inactive"}, {"measurement": "Potency", "setting": "[2]", "result": "inactive"}]}
{"smiles": "CCCCCCCCCCCCS", "values": [{"measurement": "Potency", "setting": "[1]", "result": "inactive"}, {"measurement": "Potency", "setting": "[2]", "result": "inactive"}]}
{"smiles": "CC1=CC(=O)/C(=C(/C)O)C(=O)O1", "values": [{"measurement": "Potency", "setting": "[1]", "result": "inactive"}, {"measurement": "Potency", "setting": "[2]", "result": "inactive"}]}
{"smiles": "CCCCCCCCCCCC[N+](C)(C)CCCS(=O)(=O)[O-]", "values": [{"measurement": "Potency", "setting": "[1]", "result": "inactive"}, {"measurement": "Potency", "setting": "[2]", "result": "inactive"}]}
{"smiles": "C[Si](C)O[Si](C)(C)O[Si](C)(C)O[Si](C)C", "values": [{"measurement": "Potency", "setting": "[1]", "result": "inactive"}, {"measurement": "Potency", "setting": "[2]", "result": "inactive"}]}
{"smiles": "NS(=O)(=O)c1cc2c(cc1C(F)(F)F)NCNS2(=O)=O", "values": [{"measurement": "Potency", "setting": "[1]", "result": "inactive"}, {"measurement": "Potency", "setting": "[2]", "result": "inactive"}]}
{"smiles": "CCc1cc(SCc2sc(-c3ccc(C(F)(F)F)cc3)nc2CN2CCN(c3ccc(OC)cc3)CC2)ccc1OCC(=O)O", "values": [{"measurement": "Potency", "setting": "[1]", "result": "54.5 µM (active)"}, {"measurement": "Potency", "setting": "[2]", "result": "61.1 µM (active)"}]}
{"smiles": "CC(C)=CCCC(C)O", "note": "(configuration not stated)", "values": [{"measurement": "Potency", "setting": "[1]", "result": "inactive"}, {"measurement": "Potency", "setting": "[2]", "result": "inactive"}]}
